Screening results from PubChem.
Luciferase inh: inhibitors of firefly (Photinus pyralis) luciferase; purified P. pyralis luciferase, luminescence, biochemical; actives 2.5% (n = 76,000); P08659; Potency, µM (highest dose often 115 µM), actives largely listed as inhibitors; note: nearly all actives have a fitted effect of over 65% in size
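Luminescence read by CCD imaging after purified firefly luciferase (10nM final) was added to substrate buffer holding 10uM D-luciferin and 10uM ATP, pH 7.5, pre-dosed with compound.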
NIH3T3 tox: cytotoxic compounds in NIH 3T3 cells | NIH 3T3 viability, CellTiter-Glo ATP luminescence, 48-72 h | Potency, µM (doses to about 96.7 µM), for inactives: at the highest dose activity change, negative = cytotoxicity, hits mostly inhibitors | actives 4.3% (n = 94,000); note: nearly all actives have a fitted effect of over 55% in size
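First NIH 3T3 cells are plated at 400 cells/well; next compound is pinned in; then plates incubate 48 or 72 hr at 37 °C; finally CellTiter-Glo is added and luminescence read after 10 min.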
GPT2 inh: blocks human glutamate pyruvate transaminase 2; Recombinant GPT2, coupled pyruvate oxidase/HRP Amplex Red fluorescence; AID 1671188; Potency, µM (series often up to 57.7 µM), for inactives: at the top dose activity change, negative = inhibition, actives largely listed as inhibitors; actives 0.25% (n = 100,000); note: nearly all actives have a fitted effect of over 60% in size
Target sequence (Q8TD30 whole entry, looked up): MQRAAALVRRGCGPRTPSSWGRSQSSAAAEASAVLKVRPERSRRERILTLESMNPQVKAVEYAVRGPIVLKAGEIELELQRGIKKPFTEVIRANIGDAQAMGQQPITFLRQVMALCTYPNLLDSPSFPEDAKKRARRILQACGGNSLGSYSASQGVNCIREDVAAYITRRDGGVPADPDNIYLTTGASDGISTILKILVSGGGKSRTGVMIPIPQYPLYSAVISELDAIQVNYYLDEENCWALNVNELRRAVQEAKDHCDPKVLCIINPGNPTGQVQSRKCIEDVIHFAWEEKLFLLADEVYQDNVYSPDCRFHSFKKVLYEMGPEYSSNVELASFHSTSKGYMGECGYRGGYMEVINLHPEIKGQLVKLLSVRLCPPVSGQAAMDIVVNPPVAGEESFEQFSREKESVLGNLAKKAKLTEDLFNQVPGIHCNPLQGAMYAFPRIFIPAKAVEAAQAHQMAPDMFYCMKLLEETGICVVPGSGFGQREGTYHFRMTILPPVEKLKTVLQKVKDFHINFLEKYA
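Inhibition is scored from Amplex Red fluorescence generated when pyruvate oxidase and HRP act on pyruvate released by GPT2. Reactions contain 10ng/uL enzyme, 250uM a-KG and 2mM L-alanine and run 30 min at room temperature.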
HEK cytotox: cytotoxic compounds in HEK 293 cells; HEK 293 viability, ATP luminescence (CellTiter-Glo), 48-72 h; Potency, µM (series often up to 115 µM), inactives show at the top dose activity change, negative = cytotoxicity, actives largely listed as inhibitors; actives 6.6% (n = 94,000); note: nearly all actives have a fitted effect of over 60% in size
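qHTS cytotoxicity; HEK 293, 250 cells/well; compound pinned; 48 or 72 hr, 37 degree Celsius, 5% CO2, 95% humidity; CellTiter-Glo, 10 min RT; luminescence (ATP).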
NPR1 antag: blocks ANP-stimulated signaling of human Npr1 receptor | HEK293 hNpr1 GloSensor cGMP, ANP-stimulated luminescence | Potency, µM (titrated, usually from 46.3 µM), for inactives: at the highest dose activity change, negative = inhibition, usual class: inhibitors | actives 1.6% (n = 76,000) | AID 1347048; calls by dose curve; note: nearly all actives have a fitted effect of over 60% in size
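HEK293 cells stably expressing human Npr1 and cGMP GloSensor pGS-40F, loaded 2 h with 2% GloSensor reagent, given compound 30 min at room temperature. Luminescence read before and 20 min after 0.1 nM hNppA.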
* = called active by the depositor; i = inactive; ? = inconclusive; nt = no result shown; [ ] = remark or other dose. An excerpt weighted towards active compounds, which were near 10% of everything screened. Unless noted, calls come from the whole dose curve; as a rule, active = well fitted curve in the direction sought with a large enough effect; inconclusive = small, poorly fitted or top-dose-only effect, or another doubt; inactive = no such curve, though single readings can be large; an effect the other way counts as inactive or inconclusive. % is set by controls: 0 for no effect and ±100 for the full control effect; potency is the fitted concentration of half-maximal effect.

SMILES	Luciferase inh	NIH3T3 tox	GPT2 inh	HEK cytotox	NPR1 antag
Cc1ccc(C2Cn3nnc(C(=O)N4CCC(C(=O)NCC5CC5)CC4)c3CO2)cc1 (stereo not drawn)	25.1µM*	3.4%	3.0%	-6.8%	-4.1%
CC(=O)Nc1nc(C)c(-c2nc(N3CCCC(O)C3)no2)s1 (stereo not drawn)	nt	nt	-1.3%	nt	nt
Cc1nc(CC2CCN(C(=O)C3CCCC3)CC2)n[nH]1	i	1.0%	i	i	4.9%
O=C(NCCNC(=O)c1ccc(-c2cccc(C(F)(F)F)c2)cc1)c1ccccc1	nt	-5.6%	nt	-24.7%	nt
O=C(c1nnc(COc2ccc(F)cc2)n1-c1ccccc1)N1CCC[C@@H]1C(c1ccccc1)c1ccccc1	i	6.31µM*	1.7%	?	-7.5%
Cc1cc(C)cc(C(=O)NC2CCN(c3cc(-c4ccccc4)[nH]n3)C2)c1 (stereo not drawn)	i	-19.6%	-17.2%	?	6.3%
CCc1ccc(C2CC(C(=O)NC(C)c3ccccc3)CN(C(=O)c3ccoc3)C2)cc1 (stereo not drawn)	i	31.6µM*	-4.4%	?	-16.2%
Cc1cccc([S+](=O)([O-])N2CCC3(CC2)OCCN(Cc2ccccc2)C3=O)c1	i	?	0.2%[88.5 µM]	-27.8%[172 µM]	-10.5%[70.6 µM]
CCn1ccc(C(=O)N2CC(c3nc(CCOC)no3)C2)n1	nt	-19.4%	i	0.4%	nt
CC1Oc2ccc(NC(=O)c3ccc4c(c3)OCO4)cc2CN(Cc2ccccc2)C1=O (stereo not drawn)	i	?	i	20µM*	?
Cc1nc(N2CCN(C(=O)c3ccc(F)cc3Cl)CC2)cc(C(F)(F)F)n1	i	-34.5%	4.0%	-25.7%	2.6%
CC(C)(CC(=O)O)CC(=O)N[C@H]1C[C@H]2C(=O)Nc3ccc(-c4ccsc4)cc3C(=O)N2C1	i	-2.3%	i	1.2%	0.8%
CC(C)n1cnnc1CC1CCCNC1 (stereo not drawn)	i	-3.8%	i	0.2%	0.8%
CC(C)c1ccc(-n2cc(CN3CCCC(O)(CN(C)C)C3)cn2)cc1 (stereo not drawn)	?	?	-5.5%	22.4µM*	3.2%
C[C@H]1[C@@H]2[C@H]3OC(=O)[C@@H](C)[C@@H]3CC[C@@]2(C)CC[C@@H]1NC(=O)C1CCCCC1	i	?	-7.1%[88.5 µM]	100µM*	-19.6%[70.6 µM]
CCCn1c(C)cnc1CC1CCN(C(=O)CC2CCCC2)C1 (stereo not drawn)	i	4.9%	i	i	6.2%
CN1CCN(c2ccc(-c3cc4c(ccn4C)c(C(=O)NCc4cnccn4)n3)cc2)CC1	?	?	3.4%	44.7µM*	-0.5%
O=C(NC1CCC1)c1ccc2c(c1)C1(CCN(CC3CC3)C1)CN2Cc1ccccc1 (stereo not drawn)	i	?	-8.5%[88.5 µM]	56.2µM*	-13.5%[70.6 µM]
COCCCNC(=O)c1ccc2nc(-c3cccnc3)oc2c1	nt	?	-2.3%[88.5 µM]	?	nt
Cc1ccccc1-c1noc(CNCc2nc3ccc(Cl)cc3[nH]2)n1	i	?	-8.6%	79.4µM*	-2.6%
COc1cc(Cl)ccc1C(=O)N[C@@H]1CN(S(C)(=O)=O)C[C@H]1CN(C)C	i	-8.7%	i	i	2.7%
O=C(c1ccoc1)N1CCCC(n2cc(-c3nc(-c4ccccc4)no3)nn2)C1 (stereo not drawn)	?	?	i	50.1µM*	?
C=CC(=O)Nc1cc(-n2c(=O)ccc3cnc4ccc(-c5ccc(NS(C)(=O)=O)cc5)cc4c32)ccc1C	nt	nt	3.5%	nt	nt
Cc1ccc([S+](=O)([O-])N2CCN(CCn3nc4n(c3=O)CCCC4)CC2)cc1	nt	4.4%	nt	i	nt
O=C1c2c(nc(COc3ccc4c(c3)OCO4)n2Cc2ccccc2)NCCN1CCOc1ccccc1	i	?	-6.9%	39.8µM*	-27.9%
